From PubChem BioAssay (NCATS)
Values without a mark were called inactive. Inconclusive results are not listed. Activity calls are given as the source filed them. Unless noted, calls follow the shape of the full dose curve.

Columns and labels:
[1] = target: Lysosomal acid glucosylceramidase (Homo sapiens) (UniProt P04062); assay: Glucocerebrosidase-p2 (AID 348; in the data active = potency below about 10 µM; also: potency is read from the fitted curve at half-maximal effect); conditions: purified GBA, blue fluorogenic substrate, 40 min
Chain of Lysosomal acid glucosylceramidase (Homo sapiens) (P04062 whole entry, looked up): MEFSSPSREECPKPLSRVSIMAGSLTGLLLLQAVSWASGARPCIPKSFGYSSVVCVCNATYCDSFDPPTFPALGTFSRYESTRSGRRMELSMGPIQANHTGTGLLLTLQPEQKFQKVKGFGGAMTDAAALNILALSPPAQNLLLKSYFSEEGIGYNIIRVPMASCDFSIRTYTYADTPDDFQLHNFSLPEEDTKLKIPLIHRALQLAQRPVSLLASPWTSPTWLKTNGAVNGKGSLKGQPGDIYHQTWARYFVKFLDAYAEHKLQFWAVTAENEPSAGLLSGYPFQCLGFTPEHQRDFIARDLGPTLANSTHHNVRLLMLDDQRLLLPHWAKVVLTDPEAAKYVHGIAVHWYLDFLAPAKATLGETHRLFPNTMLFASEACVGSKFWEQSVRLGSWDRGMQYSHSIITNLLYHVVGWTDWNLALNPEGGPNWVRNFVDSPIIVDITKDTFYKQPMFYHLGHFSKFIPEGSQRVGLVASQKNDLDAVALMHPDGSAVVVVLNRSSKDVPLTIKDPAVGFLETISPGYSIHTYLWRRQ
How it was run: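 Compounds titrated from 0.6 nM upwards against 0.2 nM enzyme in pH 5.9 citric acid/KH2PO4, taurocholate, tween-20; blue fluorogenic substrate 80 uM, 40 min room temperature, stopped and read Ex 365/Em 440 for AC50.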

[2] = target: Cytochrome P450 1A2 (Homo sapiens) (UniProt P05177); assay: p450-cyp1a2 (AID 410); conditions: recombinant CYP1A2, luciferin-ME demethylation, luminescence; series mostly up to 11.4 µM; also: potency is read from the fitted curve at half-maximal effect;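 as to activity change, negative = inhibition: -100% = full effect of reference inhibitor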
Chain of Cytochrome P450 1A2 (Homo sapiens) (P05177 whole entry, looked up): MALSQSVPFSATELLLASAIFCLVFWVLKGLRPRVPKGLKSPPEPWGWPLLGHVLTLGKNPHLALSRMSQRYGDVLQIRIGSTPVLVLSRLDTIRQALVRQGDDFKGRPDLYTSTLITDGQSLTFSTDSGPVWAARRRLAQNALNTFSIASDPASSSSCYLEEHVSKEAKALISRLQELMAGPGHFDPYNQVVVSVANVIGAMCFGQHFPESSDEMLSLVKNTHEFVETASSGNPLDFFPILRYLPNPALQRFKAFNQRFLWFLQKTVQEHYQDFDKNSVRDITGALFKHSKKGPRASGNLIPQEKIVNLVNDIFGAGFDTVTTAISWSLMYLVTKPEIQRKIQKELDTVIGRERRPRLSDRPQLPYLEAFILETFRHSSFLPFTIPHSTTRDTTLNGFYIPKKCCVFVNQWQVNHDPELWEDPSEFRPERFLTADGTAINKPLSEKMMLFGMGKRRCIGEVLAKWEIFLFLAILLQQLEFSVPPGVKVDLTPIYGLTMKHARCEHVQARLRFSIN
How it was run: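 Inhibition was calculated relative to 57 uM furafylline (full inhibition). The reaction used human CYP1A2 at 20nM with Luciferin-ME at its Km, 100uM, driven by an NADPH-regenerating system for 60 min at room temperature.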

[3] = NFAT Signaling Pathway (AID 444; active = well fitted curve in either direction with a large enough effect, not every such curve was filed as active;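 also: carbachol stimulus at about its EC50 of 1 µM final; % is scaled to controls: 0 for no effect and ±100 for the full control effect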); conditions: Jurkat NFAT-bla M1, carbachol, beta-lactamase ratio, 5 h; at 7.69 µM (top of the series) unless noted
How it was run: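 Jurkat cells with NFAT-driven β-lactamase reporter and co-expressed M1 receptor, stimulated with carbachol (final 1 uM, ~EC50), compound titration, 5 h at 37 °C. CCF4 loaded 1 h at RT; 460/530 nm ratio gave %activity and AC50.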

[4] = target: Glucocorticoid receptor (Homo sapiens) (UniProt P04150); assay: GR-GFP Redistribution (AID 450;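 active = compounds whose dose series gives a full or clear partial fitted curve of increased nuclear translocation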; also: potency is read from the fitted curve at half-maximal effect); conditions: U2OS GR-GFP nuclear translocation, laser cytometry, 2 h
Chain of Glucocorticoid receptor (Homo sapiens) (P04150 whole entry, looked up, the tested form may be a part): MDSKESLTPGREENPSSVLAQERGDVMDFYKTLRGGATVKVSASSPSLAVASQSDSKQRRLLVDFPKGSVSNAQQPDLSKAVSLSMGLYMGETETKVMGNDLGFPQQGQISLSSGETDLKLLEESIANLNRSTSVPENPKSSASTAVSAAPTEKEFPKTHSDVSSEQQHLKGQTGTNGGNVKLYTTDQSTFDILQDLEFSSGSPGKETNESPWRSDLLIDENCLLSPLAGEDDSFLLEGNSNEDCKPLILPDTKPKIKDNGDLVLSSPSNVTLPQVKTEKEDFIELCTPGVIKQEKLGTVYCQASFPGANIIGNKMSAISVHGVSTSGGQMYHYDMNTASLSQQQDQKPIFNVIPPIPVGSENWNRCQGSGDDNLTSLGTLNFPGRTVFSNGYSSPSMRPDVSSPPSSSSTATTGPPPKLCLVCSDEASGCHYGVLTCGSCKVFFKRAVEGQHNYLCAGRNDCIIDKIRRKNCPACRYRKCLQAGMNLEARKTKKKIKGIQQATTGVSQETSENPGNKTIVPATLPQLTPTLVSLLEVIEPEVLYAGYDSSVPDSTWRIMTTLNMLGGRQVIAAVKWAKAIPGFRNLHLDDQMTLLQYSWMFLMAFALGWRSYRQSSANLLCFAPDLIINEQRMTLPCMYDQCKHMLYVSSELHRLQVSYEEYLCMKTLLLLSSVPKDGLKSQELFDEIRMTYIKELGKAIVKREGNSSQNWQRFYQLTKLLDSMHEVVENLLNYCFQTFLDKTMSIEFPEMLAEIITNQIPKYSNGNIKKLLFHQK

[5] = target: Glucocorticoid receptor (Homo sapiens) (UniProt P04150); assay: GR-EFC Redistribution (AID 451); conditions: CHO-K1 GR-EFC translocation, beta-gal luminescence, 2 h; also: potency is read from the fitted curve at half-maximal effect
How it was run: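 CHO-K1 cells expressing nuclear EA and GR-ED fragments of b-gal; compounds titrated up to 46 uM final, 2 h at 37 C. GR nuclear translocation read as complemented b-gal luminescence after 1 h RT detection.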

[6] = target: Mitogen-activated protein kinase 10 (Mus musculus) (UniProt Q61831); assay: JNK3 AlphaScreen Assay (AID 530; active = well fitted curve in either direction with a large enough effect, not every such curve was filed as active;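 also: kinase came from lysate of stimulated human HepG2 cells; signal reports phosphorylation of biotinylated GST-cJun 1-79 at Ser73 with 10 µM ATP; % is scaled to controls: 0 for no effect and ±100 for the full control effect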); conditions: JNK3 lysate, c-Jun phosphorylation; series mostly up to 11.4 µM
How it was run: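 qHTS format: compounds tested as titrations against IL-1beta/TNF-alpha-activated HepG2 lysate JNK3 with biotin-GST-cJun substrate and 10 uM ATP at room temperature. Loss of anti-phospho-cJun AlphaScreen signal indicates inhibition.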

[7] = target: 3',5'-cyclic-AMP phosphodiesterase 4B (Homo sapiens) (UniProt Q07343); assay: qHTS Assay for Inhibitors of PDE-IV (AID 607; active = well fitted activation curve with a large enough effect in the main read-out, with a control signal flat, not every such curve was filed as active; also: % of control where 0% means no effect); conditions: HEK293 ACTOne CNG channel cells, membrane potential fluorescence; series mostly up to 22.9 µM
Chain of 3',5'-cyclic-AMP phosphodiesterase 4B (Homo sapiens) (Q07343 whole entry, looked up): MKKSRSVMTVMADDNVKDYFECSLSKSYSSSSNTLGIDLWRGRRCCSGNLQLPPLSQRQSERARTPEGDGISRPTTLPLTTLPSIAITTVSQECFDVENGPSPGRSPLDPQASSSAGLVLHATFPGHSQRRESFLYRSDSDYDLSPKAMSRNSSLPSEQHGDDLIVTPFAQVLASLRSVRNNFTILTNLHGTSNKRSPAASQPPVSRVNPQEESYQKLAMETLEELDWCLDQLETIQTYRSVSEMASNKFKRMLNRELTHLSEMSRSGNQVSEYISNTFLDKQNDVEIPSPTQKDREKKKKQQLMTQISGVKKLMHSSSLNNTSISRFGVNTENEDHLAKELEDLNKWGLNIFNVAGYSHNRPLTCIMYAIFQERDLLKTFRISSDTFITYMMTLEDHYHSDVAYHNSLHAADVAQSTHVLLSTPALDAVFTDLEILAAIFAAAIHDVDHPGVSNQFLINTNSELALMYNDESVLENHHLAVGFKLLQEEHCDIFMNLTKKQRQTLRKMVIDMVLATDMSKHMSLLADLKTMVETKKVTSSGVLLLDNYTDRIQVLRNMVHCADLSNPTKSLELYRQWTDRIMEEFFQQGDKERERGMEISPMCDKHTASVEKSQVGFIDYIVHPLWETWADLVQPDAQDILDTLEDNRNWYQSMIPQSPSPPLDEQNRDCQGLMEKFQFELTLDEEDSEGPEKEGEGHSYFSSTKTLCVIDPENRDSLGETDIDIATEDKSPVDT
How it was run: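 HEK293 ACTOne cells with CNG channel (1000/well), endogenous PDE4; membrane potential dye, compounds up to 22.9 uM final. Fluorescence Ex 535/Em 590; RO 20-1724 (100 uM final) as reference.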

[8] = target: Cytochrome P450 3A4 (Homo sapiens) (UniProt P08684); assay: qHTS Assay for Activators of Cytochrome P450 3A4 (AID 885; active = well fitted curve in the direction sought with a large enough effect; an effect the other way counts as inactive or inconclusive; also: nearly all actives have a fitted effect of over 65% in size); conditions: recombinant CYP3A4, Luciferin-PPXE luminescence, 60 min; series mostly up to 11.4 µM
Chain of Cytochrome P450 3A4 (Homo sapiens) (P08684 whole entry, looked up): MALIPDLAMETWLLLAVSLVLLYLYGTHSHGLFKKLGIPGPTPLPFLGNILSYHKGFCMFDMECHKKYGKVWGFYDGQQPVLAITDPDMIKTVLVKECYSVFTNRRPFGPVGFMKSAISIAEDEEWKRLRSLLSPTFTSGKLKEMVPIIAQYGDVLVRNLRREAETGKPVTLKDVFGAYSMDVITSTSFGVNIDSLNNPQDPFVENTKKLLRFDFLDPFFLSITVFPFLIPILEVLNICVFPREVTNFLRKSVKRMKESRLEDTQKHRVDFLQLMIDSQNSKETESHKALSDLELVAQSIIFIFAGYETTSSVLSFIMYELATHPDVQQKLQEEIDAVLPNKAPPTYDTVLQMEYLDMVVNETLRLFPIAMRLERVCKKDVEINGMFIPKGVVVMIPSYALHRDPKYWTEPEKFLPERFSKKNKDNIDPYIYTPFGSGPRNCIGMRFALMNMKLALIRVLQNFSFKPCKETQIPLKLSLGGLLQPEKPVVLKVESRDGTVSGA
How it was run: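 Human CYP3A4 (20 nM) with Luciferin-PPXE at 25 uM (its KM) in 200 mM KPO4; 10 min compound preincubation, then NADPH regeneration and 60 min reaction at RT. Luciferin read by luminescence; normalized to 57 uM ketoconazole full inhibition.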

[9] = target: Cytochrome P450 2C19 (Homo sapiens) (UniProt P33261); assay: qHTS Assay for Inhibitors and Substrates of Cytochrome P450 2C19 (AID 899; active = well fitted curve in the direction sought with a large enough effect; an effect the other way counts as inactive or inconclusive; also: potency is read from the fitted curve at half-maximal effect; nearly all actives have a fitted effect of over 60% in size); conditions: recombinant CYP2C19, luciferin-H EGE luminescence; series mostly up to 11.4 µM
Chain of Cytochrome P450 2C19 (Homo sapiens) (P33261 whole entry, looked up): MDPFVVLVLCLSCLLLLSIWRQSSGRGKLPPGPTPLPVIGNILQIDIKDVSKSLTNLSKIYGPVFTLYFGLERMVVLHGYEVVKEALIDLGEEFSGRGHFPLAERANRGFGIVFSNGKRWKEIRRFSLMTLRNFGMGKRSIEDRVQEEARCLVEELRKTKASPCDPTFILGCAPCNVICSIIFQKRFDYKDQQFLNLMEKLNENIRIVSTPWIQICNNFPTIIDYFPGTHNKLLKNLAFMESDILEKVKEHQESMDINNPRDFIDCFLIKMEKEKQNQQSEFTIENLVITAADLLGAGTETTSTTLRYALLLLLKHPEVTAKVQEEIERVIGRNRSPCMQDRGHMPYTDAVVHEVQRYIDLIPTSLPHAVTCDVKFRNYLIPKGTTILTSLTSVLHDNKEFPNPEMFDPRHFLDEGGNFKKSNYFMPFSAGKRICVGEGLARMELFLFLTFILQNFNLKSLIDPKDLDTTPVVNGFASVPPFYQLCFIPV
How it was run: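 5 nM human CYP2C19 with 10uM Luciferin-H EGE (at KM) in 50mM KPO4, compound preincubated 10 min at 37C, then NADPH regeneration for 60 min at 37C. Luciferin read by luminescence after detection reagent; normalized to 57uM ketoconazole as full inhibition.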

[10] = Stat Signaling Pathway (AID 446; active = well fitted curve in either direction with a large enough effect, not every such curve was filed as active;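 also: ME-180 cervical cancer cells given 40 pM IL-6 alongside compound; SIE-controlled beta-lactamase reporter measured as 460/530 nm FRET emission ratio; % is scaled to controls: 0 for no effect and ±100 for the full control effect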); conditions: ME-180 SIE beta-lactamase reporter, IL-6 stimulated, 5 h; at 7.69 µM (top of the series) unless noted
How it was run: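 ME-180 cells carrying a SIE-driven beta-lactamase reporter are stimulated with 40 pM IL-6 for 5 h at 37C in the presence of compound. The 460/530 nm FRET substrate ratio is read after 2.5 h at RT. Data are normalised to 300 pM IL-6 and to 125 nM JAK inhibitor controls.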

[11] = target: Cytochrome P450 3A4 (Homo sapiens) (UniProt P08684); assay: qHTS Assay for Inhibitors and Substrates of Cytochrome P450 3A4 (AID 884; active = well fitted curve in the direction sought with a large enough effect; an effect the other way counts as inactive or inconclusive; also: % is scaled to controls: 0 for no effect and ±100 for the full control effect; nearly all actives have a fitted effect of over 50% in size); conditions: recombinant CYP3A4, Luciferin-PPXE luminescence; series mostly up to 57.1 µM
How it was run: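 20 nM human CYP3A4 with 25 uM Luciferin-PPXE (at KM) in 200 mM KPO4, preincubated 10 min with compound; NADPH regeneration started a 60 min RT reaction. Luciferin detected by luminescence, normalized to 57 uM ketoconazole as full inhibition.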

[12] = qHTS Assay for Identification of Small Molecule Agonists for Hypoxia Response Element Signaling Pathway (AID 914; active = well fitted activation curve with a large enough effect in the signal ratio, with a control signal flat, not every such curve was filed as active; the % refers to the signal ratio; also: potency is read from the fitted curve at half-maximal effect); conditions: ME-180 (cervical carcinoma) HRE-bla reporter, beta-lactamase ratio, CoCl2, 17 h; activation: stronger effect = higher value
How it was run: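 In Opti-MEM containing 0.5% dialyzed FBS and 10 mM HEPES, ME-180 HRE-bla cells received a compound titration and EC50 CoCl2. They were incubated 17 hours, then CCF4-loaded 2.5 hours at room temperature before ratio reading.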

[13] = target: Cytochrome P450 2D6 (Homo sapiens) (UniProt P10635); assay: qHTS Assay for Inhibitors and Substrates of Cytochrome P450 2D6 (AID 891; active = well fitted curve in the direction sought with a large enough effect; an effect the other way counts as inactive or inconclusive; also: potency is read from the fitted curve at half-maximal effect; nearly all actives have a fitted effect of over 60% in size); conditions: recombinant CYP2D6, luciferin-ME EGE luminescence; series mostly up to 11.4 µM
Chain of Cytochrome P450 2D6 (Homo sapiens) (P10635 whole entry, looked up): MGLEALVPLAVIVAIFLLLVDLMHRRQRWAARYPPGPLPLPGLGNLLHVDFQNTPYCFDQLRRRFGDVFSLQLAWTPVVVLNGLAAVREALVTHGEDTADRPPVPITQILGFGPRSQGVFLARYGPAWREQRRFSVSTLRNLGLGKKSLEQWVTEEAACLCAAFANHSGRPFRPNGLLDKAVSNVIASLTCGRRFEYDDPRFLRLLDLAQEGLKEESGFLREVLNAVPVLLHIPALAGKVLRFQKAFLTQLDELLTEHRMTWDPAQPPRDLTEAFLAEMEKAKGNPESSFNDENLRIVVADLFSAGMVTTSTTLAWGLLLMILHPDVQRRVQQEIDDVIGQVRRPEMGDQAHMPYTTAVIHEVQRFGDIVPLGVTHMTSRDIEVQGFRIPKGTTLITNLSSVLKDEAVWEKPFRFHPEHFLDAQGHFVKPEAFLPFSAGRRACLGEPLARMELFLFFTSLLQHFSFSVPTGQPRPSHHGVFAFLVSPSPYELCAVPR
How it was run: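 Human CYP2D6 (5 nM) with 30 uM Luciferin-ME EGE (at Km) in 100 mM KPO4, compound preincubated 10 min, then NADPH regeneration system for 60 min at room temperature. Luciferin read by luminescence; normalized to 1.43 uM quinidine.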

ON(CCc1ccncc1)Cc1ccccc1
Potency [1]: > 11.4 µM
Potency [2]: 1 µM (active)
activity change, negative = inhibition [3]: 9.66%
Potency [4]: > 46 µM
Potency [5]: > 9.22 µM
Potency [6]: inactive
Potency [7]: inactive
Potency [8]: inactive
Potency [9]: 0.316 µM (active)

CC(=O)Nc1nc(NC(C)=O)c2[nH]c(CO)nc2n1
Potency [1]: > 11.4 µM
Potency [2]: inactive
activity change, negative = inhibition [3]: 1.8%
Potency [4]: > 46 µM
Potency [5]: > 9.22 µM
Potency [6]: inactive
Potency [7]: inactive

CN(C)CCCN1c2ccc(O)cc2Sc2ccc(Cl)cc21
Potency [1]: 9.49 µM (active)
Potency [2]: 0.631 µM (active)
activity, negative = inhibition [10]: 18.9%
Potency [4]: > 46 µM
Potency [5]: > 9.22 µM
Potency [6]: inactive
Potency [7]: inactive

CN1CCN(c2ncc3nc(-c4ccc(Cl)cc4)c(=O)n(C4CC4)c3n2)CC1
Potency [1]: > 11.4 µM
Potency [2]: 15.8 µM (active)
Potency [4]: > 9.22 µM
Potency [5]: > 46 µM
Potency [6]: inactive
Potency [7]: inactive
Potency [11]: inactive
Potency [12]: 3.16 µM (active)

OC[C@@H]1O[C@@H](n2cnc3c(SCc4ccccc4)ncnc32)[C@@H](O)[C@H]1O
Potency [1]: > 11.4 µM
activity change, negative = inhibition [2]: -17.2% [at 2.29 µM]
Potency [4]: > 46 µM
Potency [5]: > 9.22 µM
Potency [6]: inactive
Potency [7]: inactive

CN(C)CCCN1c2ccccc2Sc2ccc3ccccc3c21
Potency [1]: > 11.4 µM
activity change, negative = inhibition [2]: -2.2% [at 2.29 µM]
activity, negative = inhibition [10]: 3.27%
Potency [4]: > 46 µM
Potency [5]: > 9.22 µM
Potency [6]: inactive
Potency [7]: inactive
Potency [13]: 1.26 µM (active)

O=C(c1ccncc1)N1CCC2(CCCN(c3cccc(-c4ccccc4)c3)C2)CC1
Potency [1]: > 11.4 µM
Potency [2]: 12.6 µM (active)
activity change, negative = inhibition [3]: -6.09%
activity, negative = inhibition [10]: -7.37%
Potency [5]: > 46 µM
Potency [6]: inactive

CSc1ccc2c(c1)N(CCCN(C)C)c1ccccc1S2
Potency [1]: > 11.4 µM
Potency [2]: 1.26 µM (active)
activity, negative = inhibition [10]: 2.23%
Potency [4]: > 46 µM
Potency [5]: > 9.22 µM
Potency [6]: inactive
Potency [7]: inactive
Potency [13]: 0.501 µM (active)

COc1cccc2c1[C@H](CO)N1[C@H](C#N)[C@@H]3C[C@H](C(=O)O)[C@@H]([C@@H]1C2)N3C
Potency [1]: > 11.4 µM
activity change, negative = inhibition [2]: -21% [at 2.29 µM]
activity change, negative = inhibition [3]: -126% (active)
Potency [4]: > 46 µM
Potency [5]: > 9.22 µM
Potency [6]: inactive
Potency [7]: inactive
